# Compound activity deposited in PubChem BioAssay by National Center for Advancing Translational Sciences (NCATS).
# Sm TGR inh: blocks Schistosoma mansoni thioredoxin glutathione reductase | Q962Y6 | purified TGR, DTNB reduction, TNB absorbance 405 nm | Potency, µM (highest dose often 114 µM), hits mostly inhibitors | 3% of 360,000 active; also: nearly all actives have a fitted effect of over 60% in size
#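 Kinetic colorimetric format: TGR-catalysed, NADPH-driven DTNB reduction monitored via TNB absorbance. Enzyme dispensed at 20 nM; compound exposure 15 min at room temperature before reaction start.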
# Giardia FBPA inh: Giardia lamblia aldolase inhibition | purified Giardia FBPA | AID 2451 | A8B2U2 | Potency, µM (series often up to 59.6 µM), usual class: inhibitors | 0.71% of 290,000 active; also: nearly all actives have a fitted effect of over 55% in size
# Target sequence (A8B2U2 whole entry, looked up): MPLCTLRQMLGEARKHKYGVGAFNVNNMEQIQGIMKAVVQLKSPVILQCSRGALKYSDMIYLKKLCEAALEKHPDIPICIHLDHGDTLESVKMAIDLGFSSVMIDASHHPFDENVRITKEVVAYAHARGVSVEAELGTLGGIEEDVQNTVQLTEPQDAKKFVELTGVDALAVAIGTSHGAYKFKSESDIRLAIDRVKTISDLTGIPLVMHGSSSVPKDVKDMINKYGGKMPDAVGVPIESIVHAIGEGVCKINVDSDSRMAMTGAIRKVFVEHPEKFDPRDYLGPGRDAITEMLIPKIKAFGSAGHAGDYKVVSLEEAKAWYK
#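 40 nM FBPA preincubated 10 min at RT with compound (up to 57.5 uM final), then substrate plus GAPDH/TPI/NAD/arsenate coupling and diaphorase/resazurin added. Fluorescence read after 20 min at RT, 525/598 nm.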
# Shiga toxin inh: blocks Shiga toxin action in Vero cells. Vero cells, Shiga toxin protein synthesis inhibition reporter. inhibition, % at 38.7 µM. 9.2% of 290,000 active. AID 2315; in the data active = inhibition mostly above about 28%, no sharp cut-off; inactive = mostly below about 43%
# LmPK inhibitor: inhibitors of Leishmania mexicana pyruvate kinase | AID 1721 | 0.37% of 290,000 active | Potency, µM (series often up to 57.5 µM), hits mostly inhibitors | purified LmPK, Kinase-Glo ATP luminescence, 1 h | Q27686
#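 Screened at intermediate enzyme activity to detect both inhibitors and activators: LmPK at 0.1 nM, with a 0.5 nM enzyme column as activation reference. PEP 0.5 mM, ADP 0.1 mM; ATP detected by luminescence after 1 h.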
# Tb PYK inh: T. brucei pyruvate kinase inhibition; 0.12% of 410,000 active; Q57TT1; Potency, µM (doses to about 76.8 µM), actives largely listed as inhibitors; TbPYK enzyme, Kinase-Glo Plus ATP luminescence, 45 min; also: nearly all actives have a fitted effect of over 50% in size
#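 Luminescent Kinase-Glo Plus end-point after 45 min room-temperature reaction of T. brucei pyruvate kinase started with 130 uM ADP (final). Buffer TEA 50 mM pH 7.2 with KCl, MgCl2, BSA, Tween-20; titration-based qHTS with fitted concentration-effect curves.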
# CHX counter: counter-screen for Shiga toxin inhibitors: cycloheximide protein synthesis inhibition. AID 2314. max response, %. 12% of 300,000 active. cell reporter, cycloheximide protein synthesis inhibition counterscreen; in the data active = max response mostly above about 13%, no sharp cut-off; inactive = mostly below about 14%; also: read at 38.3 µM for the half of the compounds with a filed dose
# A number is an active result; 0 = inactive; ? = inconclusive; - = no result given; [ ] = another dose, or the depositor's remark. Shown is part of a subset that was picked to be rich in hits. Unless noted, calls follow the shape of the dose curve; as a rule, active = well fitted curve in the direction sought with a large enough effect; inconclusive = small, poorly fitted or top-dose-only effect, or another doubt; inactive = no such curve, though single readings can be large; an effect the other way counts as inactive or inconclusive.
SMILES,Sm TGR inh,Giardia FBPA inh,Shiga toxin inh,LmPK inhibitor,Tb PYK inh,CHX counter
Cc1cc(C(=O)N/N=C/c2cccc(OC(=O)c3cccc(Br)c3)c2)n[nH]1,0,-,23,0,0,0
COc1ccc(OC)c(-n2c(-c3cccc(O)c3)n[nH]c2=S)c1,0,0,0,2µM,14µM,0
Cc1cccc(N2C(=O)CC(Sc3nnc(C)s3)C2=O)c1 (centres undefined),3.5µM,0,0,0,0,0
O=C(Nc1cccc(-c2nnco2)c1)c1cccs1,0,0,0,0,0,0
Cc1cc(C(=O)NCc2ccco2)c2ccccc2n1,0,0,0,0,0,0
O=C(NCc1ccccc1)c1nc(-c2cccs2)no1,0,0,0,0,0,0
S=C(NCc1ccncc1)Nc1ccc(Br)cc1Cl,35.5µM,-,0,0,0,0
COc1ccc(C(O)c2ncc(-c3cccc(C(F)(F)F)c3)[nH]2)cc1F (centres undefined),-,-,-,-,0,-
COc1ccc(NC(=O)C2CCCO2)cc1 (centres undefined),0,0,0,0,0,16
Cc1onc(-c2ccccc2)c1-c1ccnc(N)n1,0,0,0,0,0,0
CCOc1ccc(N(CC(=O)NCc2ccco2)S(C)(=O)=O)cc1,50.1µM,0,0,0,0,0
O=C(NC(=S)Nc1ccc2cn[nH]c2c1)c1ccccc1,14.1µM,?,78.7,0,0,40.9
Cc1nc(NC(=O)c2ccccc2)sc1-c1csc(Nc2ccc(C(=O)O)cc2)n1,0,0,0,0,0,10.1
O=C(COc1ccc(Cl)cc1[N+](=O)[O-])NC1CCCCC1,0,0,71,0,0,24
CCCCN=C1NN=C(c2ccc3c(c2)OCCO3)CS1,0,0,0,0[11.5 µM],?,0
O=C(Nc1ccc(Nc2ccccc2)cc1)c1ccc(F)cc1,0,0,33,0,0,36
O=C(O)C1C2C=CC(O2)C1C(=O)Nc1ccc(S(=O)(=O)Nc2ccccc2)cc1 (centres undefined),6.3µM,0,0,0,?,0
CCN(CC)c1ccc(/C=N/N2C(=O)c3ccccc3C2=O)cc1,0,0,0,0,0,0
Cc1ccc(-c2noc(-c3ccc(NCc4ccco4)c([N+](=O)[O-])c3)n2)cc1,0,-,-,-,0,-
CCS(=O)(=O)c1cccc(C(=O)Nc2ccc(-c3nc4ccccc4s3)c(O)c2)c1,0,-,-,-,0,-
CCn1c(=N)c(C(=O)NC2CCCC2)cc2c(=O)n3ccccc3nc21,0,-,-,-,0,-
CCc1ccccc1NC(=O)c1ccc2[nH]c(C)c(C)c2c1,0,-,-,-,0,-
COC(=O)Cn1ncc2c3ccccc3n(Cc3ccccc3)c2c1=O,0,0,0,0,0,0
COc1ccc(-c2noc(CN3CCCC(OCc4ccccn4)C3)n2)cc1 (centres undefined),35µM,0,0,0,0,0
O=C(O)Cc1ccc(N=Nc2c(O)c(C(=O)O)cc3ccccc23)cc1,0,0,133,0,0,56
SMILES,Sm TGR inh,Giardia FBPA inh,Shiga toxin inh,LmPK inhibitor,Tb PYK inh,CHX counter
Cc1ccc(NC(=O)/C(=C\C=C\c2ccccc2)NC(=O)c2ccccc2)cc1,0,0,0,0,0,0
Cc1ccc(NC(=O)CN2C(=O)c3ccccc3Sc3ccc(C(=O)N4CCOCC4)cc32)cc1F,0,-,-,-,0,-
Oc1cccc(/C=N\Nc2nncc(-c3ccccc3)n2)c1,0,0,50.2,0,0,64.2
Cc1nn(-c2ccccc2)c(Cl)c1/C=N\NC(=O)c1cncc(Br)c1,0,0,0,0,0,0
CN1CCS/C1=C\C=C1/SC(=S)N(CC(=O)O)C1=O,0,0,0,0,0,0
CC1CCCCN1C(=O)c1cc2c(=O)n3ccccc3nc2s1 (centres undefined),0,0,52,0,0,0
COc1cccc(NC(=O)NCCCCc2ccccc2)c1,0,0,0,0,0,31
CCc1cccc(NC(=O)c2nc(-c3ccncc3)no2)c1,0,-,-,-,0,-
O=C(O)c1cc2c(o1)CCC/C2=N\O,0,0,0,0,0,0
CCC(C)c1ccc(N(C(=O)c2ccco2)C(C(=O)NC2CCCC2)c2cccnc2)cc1 (centres undefined),0,0,94,0,0,39
COC(=O)N/N=C/c1cc(C)n(-c2ccc(F)cc2)c1C,0,0,88.2,0,0,37.3
COc1ccccc1C(=O)NNC(=O)c1ccccc1[N+](=O)[O-],0,0,0,0,0,0
Cc1cc(-c2ccc(S(=O)(=O)Nc3ccccc3F)s2)on1,0,-,-,-,0[15.4 µM],-
CCOC(=O)c1cnc2c(C#N)cnn2c1N,0,0,0,0,0,0
CC(C)(C)c1ccc(-c2cc(N)n[nH]2)cc1,0,0,0,0,0,0
CSc1ncc(/C=C2/C(=O)NC(=O)N(C3CCCCC3)C2=O)cn1,5.01µM,0,0,0,?,0
Cc1ccc(C(=O)N2CCc3cc(CNS(=O)(=O)c4cccs4)ccc32)cc1,0,-,-,-,0,-
O=C(C1CCN(C2CC(=O)N(c3cccc(Cl)c3)C2=O)CC1)N1CCCCCC1 (centres undefined),14µM,0,0,0,0,0
CCOC(=O)COc1cccc(C2NC(=O)c3ccccc3O2)c1 (centres undefined),0,0,0,0,0,0
CC(=O)c1c(C(C)=O)c(C)n(NC(=O)c2ccncc2)c1C,0,0,0,0,0,0
COc1ccccc1-c1coc2cc(O)cc(O)c2c1=O,0,0,61.1,0,0,29.6
CC(CCOC1=NS(=O)(=O)c2ccccc21)NC(=O)C(=O)Nc1ccccc1 (centres undefined),0,0,65.1,0,0,29.4
COc1ccc(NC(=O)c2cc(S(=O)(=O)N3CCc4ccccc43)cn2C)cc1,0,0,28,0,0,14
CCCn1c(/C=C/c2cc[n+](C)cc2)nc2ccccc21,0,0,0,0,0,0
O=C(Nc1ccc2c(c1)CCCN2C(=O)c1cccs1)c1cccc(C(F)(F)F)c1,0,-,-,-,0,-
O=C(NCc1ccccn1)c1ccc(Cl)s1,0,0,0,0,0,24
C=C/C1=C/Cc2ccccc2C(C[N+](=O)[O-])C(C(=O)OC)(C(=O)OC)C1 (centres undefined),-,0[12.9 µM],-,-,-,-
COc1ccc(CCN2CC(C(=O)OCc3ccccc3Cl)CC2=O)cc1OC (centres undefined),-,-,-,-,0,-
CCCCOc1ccccc1C(=O)N(Cc1sccc1C)C1CCS(=O)(=O)C1 (centres undefined),0,-,-,-,0,-
